Reference: ChEMBL document CHEMBL1961873, “Compounds: GSK PKIS; Assays: Nanosyn kinase panel” (2012)
Where “and” joins values, the source holds several entries; their conditions need not be identical. Equal values may be shown once.

How the values were obtained:
[1] = target: Mast/stem cell growth factor receptor Kit (Homo sapiens) (UniProt P10721); details: at 1 µM
[2] = system: Mast/stem cell growth factor receptor Kit (Homo sapiens), P10721 [D816V]; details: at 0.1 µM
[3] = system: Mast/stem cell growth factor receptor Kit (Homo sapiens), P10721 [D816V]; details: at 1 µM
[4] = system: Mast/stem cell growth factor receptor Kit (Homo sapiens), P10721 [T670I]; details: at 0.1 µM
Mast/stem cell growth factor receptor Kit (Homo sapiens), P10721 [T670I], sequence (P10721 whole entry T670I): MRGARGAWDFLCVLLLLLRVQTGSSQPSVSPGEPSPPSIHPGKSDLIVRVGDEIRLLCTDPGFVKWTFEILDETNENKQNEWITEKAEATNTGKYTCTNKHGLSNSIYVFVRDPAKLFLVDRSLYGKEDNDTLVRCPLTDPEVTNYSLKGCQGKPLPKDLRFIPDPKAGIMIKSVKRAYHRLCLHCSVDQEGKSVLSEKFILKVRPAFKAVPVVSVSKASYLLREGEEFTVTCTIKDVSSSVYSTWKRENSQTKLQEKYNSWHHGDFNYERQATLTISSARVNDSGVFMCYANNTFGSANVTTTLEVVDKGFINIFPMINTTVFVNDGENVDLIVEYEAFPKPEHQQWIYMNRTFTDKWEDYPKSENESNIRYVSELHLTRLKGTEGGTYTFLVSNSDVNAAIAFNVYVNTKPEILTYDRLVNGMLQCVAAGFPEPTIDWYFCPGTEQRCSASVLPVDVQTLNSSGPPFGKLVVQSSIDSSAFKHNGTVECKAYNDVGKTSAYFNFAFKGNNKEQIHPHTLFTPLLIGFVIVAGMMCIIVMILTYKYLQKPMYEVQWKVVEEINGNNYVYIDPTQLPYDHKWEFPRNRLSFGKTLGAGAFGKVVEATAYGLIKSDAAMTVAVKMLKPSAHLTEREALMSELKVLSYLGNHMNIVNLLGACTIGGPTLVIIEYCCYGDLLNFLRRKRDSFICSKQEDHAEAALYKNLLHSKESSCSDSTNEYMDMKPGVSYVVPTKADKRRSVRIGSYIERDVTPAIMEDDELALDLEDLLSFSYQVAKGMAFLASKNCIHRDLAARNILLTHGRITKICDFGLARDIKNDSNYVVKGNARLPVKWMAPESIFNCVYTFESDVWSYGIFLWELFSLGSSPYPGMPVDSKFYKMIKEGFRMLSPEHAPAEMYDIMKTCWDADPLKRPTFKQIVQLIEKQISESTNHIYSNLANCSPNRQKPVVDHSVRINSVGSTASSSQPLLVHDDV

[5] = system: Mast/stem cell growth factor receptor Kit (Homo sapiens), P10721 [T670I]; details: at 1 µM
[6] = system: Mast/stem cell growth factor receptor Kit (Homo sapiens), P10721 [V560G]; details: at 0.1 µM
Mast/stem cell growth factor receptor Kit (Homo sapiens), P10721 [V560G], sequence (P10721 whole entry V560G): as the sequence (P10721 whole entry T670I) above, with V560G, I670T counted along it

[7] = system: Mast/stem cell growth factor receptor Kit (Homo sapiens), P10721 [V560G]; details: at 1 µM
[8] = target: Tyrosine-protein kinase Lck (Homo sapiens) (UniProt P06239); details: at 0.1 µM
Tyrosine-protein kinase Lck (Homo sapiens), sequence (P06239 2-509 limits assumed): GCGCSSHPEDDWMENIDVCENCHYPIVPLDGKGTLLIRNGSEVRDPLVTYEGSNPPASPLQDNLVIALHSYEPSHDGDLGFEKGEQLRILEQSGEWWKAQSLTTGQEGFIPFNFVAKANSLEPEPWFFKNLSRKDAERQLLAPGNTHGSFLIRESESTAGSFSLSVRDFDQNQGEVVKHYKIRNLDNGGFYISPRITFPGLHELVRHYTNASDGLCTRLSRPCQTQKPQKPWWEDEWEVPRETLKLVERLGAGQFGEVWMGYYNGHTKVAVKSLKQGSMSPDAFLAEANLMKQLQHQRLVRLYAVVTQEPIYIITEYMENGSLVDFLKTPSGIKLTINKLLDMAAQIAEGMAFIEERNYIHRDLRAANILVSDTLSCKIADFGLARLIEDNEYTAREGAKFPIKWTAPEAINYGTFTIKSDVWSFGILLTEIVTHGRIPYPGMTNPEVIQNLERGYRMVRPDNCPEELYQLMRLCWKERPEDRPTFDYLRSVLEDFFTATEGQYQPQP

[9] = target: Tyrosine-protein kinase Lck (Homo sapiens) (UniProt P06239); details: at 1 µM
[10] = target: Leukocyte tyrosine kinase receptor (Homo sapiens) (UniProt P29376); details: at 0.1 µM
Leukocyte tyrosine kinase receptor (Homo sapiens), sequence (P29376 whole entry): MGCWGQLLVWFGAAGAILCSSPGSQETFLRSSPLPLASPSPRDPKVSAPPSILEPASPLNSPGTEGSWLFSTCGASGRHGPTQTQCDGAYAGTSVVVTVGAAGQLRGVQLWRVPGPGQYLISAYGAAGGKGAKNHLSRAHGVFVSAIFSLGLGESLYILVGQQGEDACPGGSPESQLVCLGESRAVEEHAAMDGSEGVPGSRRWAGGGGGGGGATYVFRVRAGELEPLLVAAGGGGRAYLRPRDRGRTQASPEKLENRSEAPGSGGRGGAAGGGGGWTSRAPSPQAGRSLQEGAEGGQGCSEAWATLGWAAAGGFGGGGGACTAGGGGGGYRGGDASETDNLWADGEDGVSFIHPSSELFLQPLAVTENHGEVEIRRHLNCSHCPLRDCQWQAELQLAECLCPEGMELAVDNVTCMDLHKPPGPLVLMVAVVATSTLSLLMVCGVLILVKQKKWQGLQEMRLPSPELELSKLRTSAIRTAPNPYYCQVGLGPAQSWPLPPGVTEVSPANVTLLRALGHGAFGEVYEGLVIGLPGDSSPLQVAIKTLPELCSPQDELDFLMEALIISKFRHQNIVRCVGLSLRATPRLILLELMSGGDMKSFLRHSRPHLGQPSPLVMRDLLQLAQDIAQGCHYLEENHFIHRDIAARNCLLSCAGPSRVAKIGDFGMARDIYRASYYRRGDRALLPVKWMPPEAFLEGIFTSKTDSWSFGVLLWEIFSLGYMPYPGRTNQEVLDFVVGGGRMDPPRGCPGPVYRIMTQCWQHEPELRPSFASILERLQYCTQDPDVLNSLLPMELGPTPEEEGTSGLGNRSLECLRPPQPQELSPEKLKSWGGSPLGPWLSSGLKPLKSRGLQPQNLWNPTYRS

[11] = target: Leukocyte tyrosine kinase receptor (Homo sapiens) (UniProt P29376); details: at 1 µM
[12] = target: Tyrosine-protein kinase Lyn (Homo sapiens) (UniProt P07948); details: at 0.1 µM
Tyrosine-protein kinase Lyn (Homo sapiens), sequence (P07948 2-512 limits assumed): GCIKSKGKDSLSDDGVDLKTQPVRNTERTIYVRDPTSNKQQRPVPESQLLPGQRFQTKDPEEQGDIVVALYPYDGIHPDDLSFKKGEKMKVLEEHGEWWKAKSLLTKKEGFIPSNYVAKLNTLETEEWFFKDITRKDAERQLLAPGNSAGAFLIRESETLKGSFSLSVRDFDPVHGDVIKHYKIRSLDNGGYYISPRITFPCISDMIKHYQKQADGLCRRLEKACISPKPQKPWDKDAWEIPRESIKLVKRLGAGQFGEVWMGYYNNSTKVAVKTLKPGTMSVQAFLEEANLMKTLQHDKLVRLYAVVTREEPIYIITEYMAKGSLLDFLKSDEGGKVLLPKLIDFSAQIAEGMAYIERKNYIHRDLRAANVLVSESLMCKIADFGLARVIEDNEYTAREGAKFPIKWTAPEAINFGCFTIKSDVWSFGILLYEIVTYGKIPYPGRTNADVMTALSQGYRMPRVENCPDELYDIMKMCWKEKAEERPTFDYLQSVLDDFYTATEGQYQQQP

[13] = target: Tyrosine-protein kinase Lyn (Homo sapiens) (UniProt P07948); details: at 1 µM
[14] = target: Tyrosine-protein kinase Lyn (Homo sapiens) (UniProt P07948); details: at 0.1 µM; remark: listed apart in the source
[15] = target: Tyrosine-protein kinase Lyn (Homo sapiens) (UniProt P07948); details: at 1 µM; remark: listed apart in the source
[16] = target: T1, Tyrosine-protein kinase Mer (Homo sapiens) (UniProt Q12866); details: at 0.1 µM
T1 sequence (whole entry): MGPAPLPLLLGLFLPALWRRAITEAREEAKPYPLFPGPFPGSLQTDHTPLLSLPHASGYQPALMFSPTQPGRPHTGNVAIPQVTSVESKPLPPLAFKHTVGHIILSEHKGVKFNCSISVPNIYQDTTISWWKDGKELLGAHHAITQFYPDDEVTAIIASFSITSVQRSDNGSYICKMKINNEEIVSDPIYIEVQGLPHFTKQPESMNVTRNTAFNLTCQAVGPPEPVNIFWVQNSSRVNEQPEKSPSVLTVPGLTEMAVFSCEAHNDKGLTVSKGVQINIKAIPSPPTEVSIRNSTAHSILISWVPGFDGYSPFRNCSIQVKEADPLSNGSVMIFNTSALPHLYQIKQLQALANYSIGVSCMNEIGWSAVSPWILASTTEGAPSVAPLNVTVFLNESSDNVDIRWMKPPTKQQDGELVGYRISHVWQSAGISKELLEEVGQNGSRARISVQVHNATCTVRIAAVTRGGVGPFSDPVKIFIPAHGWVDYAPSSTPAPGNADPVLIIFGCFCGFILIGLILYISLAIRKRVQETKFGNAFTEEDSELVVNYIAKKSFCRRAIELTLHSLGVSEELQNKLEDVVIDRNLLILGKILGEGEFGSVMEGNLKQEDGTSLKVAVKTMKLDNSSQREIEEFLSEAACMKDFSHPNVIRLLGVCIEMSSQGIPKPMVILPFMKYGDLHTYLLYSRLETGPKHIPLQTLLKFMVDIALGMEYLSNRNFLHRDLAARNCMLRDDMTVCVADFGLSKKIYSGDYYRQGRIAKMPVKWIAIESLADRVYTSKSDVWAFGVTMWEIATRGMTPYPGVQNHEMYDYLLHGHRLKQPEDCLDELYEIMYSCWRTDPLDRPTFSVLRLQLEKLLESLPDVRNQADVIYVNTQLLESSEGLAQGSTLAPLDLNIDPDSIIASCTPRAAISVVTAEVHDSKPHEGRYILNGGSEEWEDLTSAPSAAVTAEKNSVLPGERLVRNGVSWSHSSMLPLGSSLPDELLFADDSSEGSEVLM

[17] = target: T1, Tyrosine-protein kinase Mer (Homo sapiens); details: at 1 µM
[18] = target: Hepatocyte growth factor receptor (Homo sapiens) (UniProt P08581); details: at 0.1 µM
Hepatocyte growth factor receptor (Homo sapiens), sequence (P08581 whole entry): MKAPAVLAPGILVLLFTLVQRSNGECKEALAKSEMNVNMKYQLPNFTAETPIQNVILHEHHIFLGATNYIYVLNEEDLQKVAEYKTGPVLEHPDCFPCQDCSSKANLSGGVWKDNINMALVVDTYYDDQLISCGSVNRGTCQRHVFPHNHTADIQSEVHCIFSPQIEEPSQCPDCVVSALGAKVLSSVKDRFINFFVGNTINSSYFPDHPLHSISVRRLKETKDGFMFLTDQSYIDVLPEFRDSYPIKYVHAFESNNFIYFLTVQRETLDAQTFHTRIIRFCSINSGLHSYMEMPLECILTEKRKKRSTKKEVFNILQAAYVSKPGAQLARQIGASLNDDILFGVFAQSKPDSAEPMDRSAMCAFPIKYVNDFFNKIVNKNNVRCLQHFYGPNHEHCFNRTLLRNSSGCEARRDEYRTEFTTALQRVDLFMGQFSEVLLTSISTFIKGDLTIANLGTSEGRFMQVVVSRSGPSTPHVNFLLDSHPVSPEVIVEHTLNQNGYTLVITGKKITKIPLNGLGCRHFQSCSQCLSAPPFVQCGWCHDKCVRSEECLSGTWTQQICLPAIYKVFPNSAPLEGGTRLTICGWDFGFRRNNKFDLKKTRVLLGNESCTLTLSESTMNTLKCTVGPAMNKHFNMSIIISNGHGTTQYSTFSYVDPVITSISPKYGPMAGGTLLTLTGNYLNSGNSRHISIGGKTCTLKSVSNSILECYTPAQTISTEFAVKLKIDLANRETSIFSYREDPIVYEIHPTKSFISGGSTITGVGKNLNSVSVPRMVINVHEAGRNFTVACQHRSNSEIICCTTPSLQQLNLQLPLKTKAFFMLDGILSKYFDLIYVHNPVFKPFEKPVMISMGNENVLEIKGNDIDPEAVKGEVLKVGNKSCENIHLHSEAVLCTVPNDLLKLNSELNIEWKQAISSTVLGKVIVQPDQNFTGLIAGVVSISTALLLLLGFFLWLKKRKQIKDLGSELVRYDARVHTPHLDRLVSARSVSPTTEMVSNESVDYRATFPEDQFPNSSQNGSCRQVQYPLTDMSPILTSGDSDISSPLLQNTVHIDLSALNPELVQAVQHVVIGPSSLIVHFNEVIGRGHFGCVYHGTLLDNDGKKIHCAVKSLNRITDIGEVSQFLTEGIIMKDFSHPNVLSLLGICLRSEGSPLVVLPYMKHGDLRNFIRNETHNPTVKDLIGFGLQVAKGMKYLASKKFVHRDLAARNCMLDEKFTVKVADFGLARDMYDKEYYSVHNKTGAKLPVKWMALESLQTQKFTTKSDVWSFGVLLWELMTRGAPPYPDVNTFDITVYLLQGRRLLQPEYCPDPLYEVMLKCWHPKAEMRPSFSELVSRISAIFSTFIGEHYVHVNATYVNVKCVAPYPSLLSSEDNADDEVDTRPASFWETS

[19] = target: Hepatocyte growth factor receptor (Homo sapiens) (UniProt P08581); details: at 1 µM
[20] = target: T2, Muscle, skeletal receptor tyrosine-protein kinase (Homo sapiens) (UniProt O15146); details: at 0.1 µM;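 also: values are mean inhibition of MuSK from the GSK PKIS kinase screening panel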
T2 sequence (whole entry): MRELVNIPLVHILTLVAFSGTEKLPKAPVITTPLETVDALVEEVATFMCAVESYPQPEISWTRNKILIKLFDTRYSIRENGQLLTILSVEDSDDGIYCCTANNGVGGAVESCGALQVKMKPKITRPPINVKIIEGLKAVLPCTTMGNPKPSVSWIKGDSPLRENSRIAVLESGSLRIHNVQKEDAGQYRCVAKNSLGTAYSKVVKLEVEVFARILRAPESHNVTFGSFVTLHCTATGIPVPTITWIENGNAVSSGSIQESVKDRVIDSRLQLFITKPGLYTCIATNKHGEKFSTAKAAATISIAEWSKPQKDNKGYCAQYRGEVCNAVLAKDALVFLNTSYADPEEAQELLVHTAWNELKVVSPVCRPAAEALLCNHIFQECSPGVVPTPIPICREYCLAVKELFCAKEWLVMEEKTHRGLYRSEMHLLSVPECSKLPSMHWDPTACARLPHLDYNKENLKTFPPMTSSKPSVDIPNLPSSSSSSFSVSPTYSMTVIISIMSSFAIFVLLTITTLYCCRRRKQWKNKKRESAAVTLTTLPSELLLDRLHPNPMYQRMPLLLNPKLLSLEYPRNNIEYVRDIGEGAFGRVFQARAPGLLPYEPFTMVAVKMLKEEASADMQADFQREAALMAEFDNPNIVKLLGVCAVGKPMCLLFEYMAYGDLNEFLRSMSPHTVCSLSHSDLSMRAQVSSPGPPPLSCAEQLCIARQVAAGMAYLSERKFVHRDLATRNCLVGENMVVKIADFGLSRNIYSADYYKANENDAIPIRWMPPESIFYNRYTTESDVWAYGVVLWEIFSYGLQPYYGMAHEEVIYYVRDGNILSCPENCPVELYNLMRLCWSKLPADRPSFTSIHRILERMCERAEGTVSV

Mast/stem cell growth factor receptor Kit (Homo sapiens), sequence (P10721 whole entry): as the sequence (P10721 whole entry T670I) above, with I670T counted along it
Mast/stem cell growth factor receptor Kit (Homo sapiens), P10721 [D816V], sequence (P10721 whole entry D816V): as the sequence (P10721 whole entry T670I) above, with I670T, D816V counted along it

NS(=O)(=O)c1ccc(N/N=C2\C(=O)Nc3cccc(CCc4ccncc4)c32)cc1
inhibition [1]: 63.7% | inhibition [2]: 2.92% | inhibition [3]: 5.18% | inhibition [4]: 6.45% | inhibition [5]: 15% | inhibition [6]: 4.31% | inhibition [7]: 14.1% | inhibition [8]: 2.22% | inhibition [9]: 5.75% | inhibition [10]: 1.69% | inhibition [11]: 1.43% | inhibition [12]: 2.64% | inhibition [13]: 6.56% | inhibition [14]: 2.69% | inhibition [15]: 5.45% | inhibition [16]: 2.62% | inhibition [17]: 3.17% | inhibition [18]: 10.5% | inhibition [19]: 15.4% | inhibition [20]: 12.2%

Nc1ncnc2occ(-c3ccc(NC(=O)Nc4cc(C(F)(F)F)ccc4F)cc3)c12
inhibition [1]: 102% and 99.8% | inhibition [2]: 2.13% and -0.16% | inhibition [3]: 3.55% and 0.01% | inhibition [4]: 64.5% and 57% | inhibition [5]: 85.6% and 96% | inhibition [6]: 70.7% and 81.8% | inhibition [7]: 78.7% and 97.7% | inhibition [8]: 10.9% and 3.28% | inhibition [10]: 7.84% and 2.37% | inhibition [11]: 53.6% and 34% | inhibition [12]: 20.4% and 9.18% | inhibition [13]: 73.7% and 57.2% | inhibition [14]: 17.2% and 6.3% | inhibition [15]: 70.5% and 53.6% | inhibition [16]: 4.87% and 1.22% | inhibition [17]: 34.7% and 21.6% | inhibition [18]: 11% and 2.19% | inhibition [19]: 29.8% and 11% | inhibition [20]: 87.2% and 84.2%

CCn1c(-c2nonc2N)nc2cncc(C(=O)NCCNC)c21
inhibition [1]: 11.8% | inhibition [2]: 12.8% | inhibition [3]: 3.67% | inhibition [4]: 3.08% | inhibition [5]: 6% | inhibition [6]: -0.72% | inhibition [7]: 0.98% | inhibition [8]: 2.21% | inhibition [9]: 3.67% | inhibition [10]: 5.21% | inhibition [11]: 5.16% | inhibition [12]: 5.55% | inhibition [13]: 6.4% | inhibition [14]: 3.01% | inhibition [15]: 4.46% | inhibition [16]: 3.05% | inhibition [17]: 3.22% | inhibition [18]: 1.82% | inhibition [19]: 4.45% | inhibition [20]: 5.69%

COc1ccc(-c2nn3ncccc3c2-c2ccnc(Nc3ccc(F)c(F)c3)n2)cc1
inhibition [1]: 28.2% | inhibition [2]: 6.57% | inhibition [3]: 5.39% | inhibition [4]: 3.81% | inhibition [5]: 11.5% | inhibition [6]: -0.18% | inhibition [7]: 4.13% | inhibition [8]: 7.63% | inhibition [9]: 39.1% | inhibition [10]: 4.19% | inhibition [11]: 5.06% | inhibition [12]: 6.17% | inhibition [13]: 21.3% | inhibition [14]: 3.08% | inhibition [15]: 17.7% | inhibition [16]: 1.6% | inhibition [17]: 7.43% | inhibition [18]: 1.87% | inhibition [19]: 8.73% | inhibition [20]: 3.13%

Cc1nnc(-c2cccc(-c3ccc(C(=O)NCC4CC4)cc3)c2)o1
inhibition [1]: 9.77% | inhibition [2]: 1.04% | inhibition [3]: 7.79% | inhibition [4]: 5.46% | inhibition [5]: 5.66% | inhibition [6]: 0.29% | inhibition [7]: 2.8% | inhibition [8]: 2.77% | inhibition [9]: 2.64% | inhibition [10]: 4.15% | inhibition [11]: 4.76% | inhibition [12]: 7.2% | inhibition [13]: 5.98% | inhibition [14]: 3.09% | inhibition [15]: 5.48% | inhibition [16]: 0.22% | inhibition [17]: 0.56% | inhibition [18]: 3.78% | inhibition [19]: 7.87% | inhibition [20]: 2.8%

COC(=O)Nc1nc2cc(Oc3ccc(NC(=O)Nc4ccccc4)cc3)ccc2[nH]1
inhibition [1]: 68% | inhibition [2]: 2.82% | inhibition [3]: 12% | inhibition [4]: 4.22% | inhibition [5]: 8.76% | inhibition [6]: 25.3% | inhibition [7]: 67.9% | inhibition [8]: 2.87% | inhibition [9]: 4.96% | inhibition [10]: 2.55% | inhibition [11]: 4.01% | inhibition [12]: 3.96% | inhibition [13]: 8.66% | inhibition [14]: 2.63% | inhibition [15]: 6.73% | inhibition [16]: 1.34% | inhibition [17]: 2.99% | inhibition [18]: 2.87% | inhibition [19]: 18.7% | inhibition [20]: 3.96%

Cc1cc(O)cc(C)c1/C=C/c1cncc(C(N)=O)c1
inhibition [1]: 66.6% | inhibition [2]: 3.61% | inhibition [3]: 2.03% | inhibition [4]: 2.25% | inhibition [5]: 1.74% | inhibition [6]: 2.69% | inhibition [7]: 22.9% | inhibition [8]: 8.78% | inhibition [9]: 44.1% | inhibition [10]: 2.14% | inhibition [11]: 3.91% | inhibition [12]: 14.8% | inhibition [13]: 61% | inhibition [14]: 10.4% | inhibition [15]: 57% | inhibition [16]: 1.5% | inhibition [17]: 2.49% | inhibition [18]: 0.96% | inhibition [19]: 6.76% | inhibition [20]: 3.77%

COc1cc2c(cc1Nc1nc(Nc3cccc(F)c3C(N)=O)c3cc[nH]c3n1)N(C(=O)CN1CCN(C(C)C)CC1)CC2
inhibition [1]: 1.51% | inhibition [2]: -0.69% | inhibition [3]: 0.07% | inhibition [4]: -0.28% | inhibition [5]: -0.5% | inhibition [6]: -3.41% | inhibition [7]: -2.31% | inhibition [8]: 2.47% | inhibition [9]: 0.75% | inhibition [10]: 27.6% | inhibition [11]: 80.7% | inhibition [12]: 0.63% | inhibition [13]: -0.57% | inhibition [14]: -1.56% | inhibition [15]: -0.54% | inhibition [16]: 1.98% | inhibition [17]: 3.27% | inhibition [18]: 5.94% | inhibition [19]: 1.99% | inhibition [20]: 1.22%

Cn1c(-c2nonc2N)nc2cnccc21
inhibition [1]: 5.33% | inhibition [2]: 1.72% | inhibition [3]: 2.94% | inhibition [4]: 2.83% | inhibition [5]: 2.49% | inhibition [6]: -0.55% | inhibition [7]: -0.31% | inhibition [8]: 2.46% | inhibition [9]: 3.49% | inhibition [10]: 2.56% | inhibition [11]: 4.18% | inhibition [12]: 4.05% | inhibition [13]: 2.29% | inhibition [14]: 2.97% | inhibition [15]: 1.52% | inhibition [16]: 1.12% | inhibition [17]: 3.84% | inhibition [18]: 3.78% | inhibition [19]: 3.65% | inhibition [20]: 2.14%
